The source of these data is PubChem BioAssay (NCI).

Some test systems named below: SK-MEL-2 melanoma; EKVX NSCLC; SN12C renal; UO-31 renal; TK-10 renal; ACHN renal; CAKI-1 renal; A498 renal; CCRF-CEM leukemia; MOLT-4 leukemia.
Common to all, as to test: NCI-60 one-dose screen, 48 h (100 = growth as untreated, 0 = no growth, -100 = all killed)
Holding throughout (details): 10 µM unless noted

Structures are written as SMILES. This is part of a sample that, as a whole, favours compounds with a hit. Of some 83,000 tested, about 20% had one in any assay.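 Note: values are percent growth. 100 is the growth of untreated cells, values between 100 and 0 indicate rising inhibition; between -100 and 0 indicates cell death.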 Unmarked numbers belong to inactive results. Active and inactive are the calls of the source. Rule for the calls: active = growth percent below 10; inactive = the rest.

On to `N#Cc1nc2c(S(=O)(=O)c3ccccc3)c(N)n(Cc3cccnc3)c2nc1C#N`, for which the growth in the assay with SK-MEL-2 melanoma was 111%; in the assay on EKVX NSCLC, 76.7%; in the assay on SN12C renal it was 138%; in the assay with UO-31 renal, 58.4%; in the assay with TK-10 renal it was 99.2%; in the assay with ACHN renal it was 96.2%. In addition, the growth in the assay with CAKI-1 renal is 96.3%; in the assay on A498 renal, 104%; in the assay on CCRF-CEM leukemia, 35.3%; in the assay with MOLT-4 leukemia, 50%.

With `CC(O)c1ncc(/C=C2\SC(=S)N(Cc3ccccc3)C2=O)s1` (stereo not given), the growth was 91% with SK-MEL-2 melanoma; 101% in the assay with EKVX NSCLC; 110% with SN12C renal; 85.8% in the assay with UO-31 renal; 33.7% in the assay on TK-10 renal; 95.6% in the assay with ACHN renal. Besides, the growth in the assay on CAKI-1 renal was 93.4%; with A498 renal, 100%; in the assay on CCRF-CEM leukemia it was 98.6%; in the assay on MOLT-4 leukemia, 108%.

For the compound `CN1CCN(c2ccc3c(c2)nc(NNC(=O)c2cnccn2)c2cccn23)CC1`, the growth in the assay with SK-MEL-2 melanoma is 64.8%; in the assay on EKVX NSCLC it was 30.1%; in the assay with SN12C renal, 27.6%; with UO-31 renal, 3.3% (active); in the assay on TK-10 renal it was 44.8%; with ACHN renal, 8.28% (active). Besides, the growth in the assay on CAKI-1 renal is 22.5%; with A498 renal it was 31.4%; in the assay on CCRF-CEM leukemia, 11.4%; with MOLT-4 leukemia, 13.9%.

Take `COc1cc(-c2nc(NC(C)=O)sc2-c2ccnc(NCCNS(=O)(=O)c3ccccc3)n2)ccc1Cl`: the growth in the assay with SK-MEL-2 melanoma was -12.6% (active); in the assay on EKVX NSCLC, 45.4%; in the assay on SN12C renal, 48.2%; in the assay with UO-31 renal, 63.3%; in the assay with TK-10 renal it was 39.5%; with ACHN renal it was 44%. In addition, the growth was 57.9% in the assay with CAKI-1 renal, 27.1% in the assay with A498 renal, 13% in the assay with CCRF-CEM leukemia and 15.5% in the assay with MOLT-4 leukemia.

With `O=C(CCCCCCCCC(=O)N/N=C\c1cc(Cl)ccc1O)N/N=C\c1cc(Cl)ccc1O`, the growth in the assay on SK-MEL-2 melanoma was 18.6%; in the assay with EKVX NSCLC, 54.7%; in the assay with SN12C renal it was 28.7%; in the assay with UO-31 renal, 19%; in the assay on TK-10 renal it was 45.7%; in the assay on ACHN renal, 9.47% (active). The growth in the assay on CAKI-1 renal was 11.6%; in the assay on A498 renal, 73.4%; in the assay with CCRF-CEM leukemia it was 12.1%; in the assay with MOLT-4 leukemia it was 15.3%.

For the compound `CCCCN1C(=O)/C(=c2\sc3n(c2=O)NC2C(N=3)N(CC)C(=O)N2CC)c2ccccc21` (stereo not given), the growth with SK-MEL-2 melanoma is 59.1%; in the assay on EKVX NSCLC it was 67.9%; with SN12C renal, 50.5%; in the assay on UO-31 renal it was 40.1%; in the assay with TK-10 renal, 83.8%; with ACHN renal, 48.4%. Besides, the growth in the assay with CAKI-1 renal was 30.3%; with A498 renal it was 42.3%; with CCRF-CEM leukemia it was 26.1%; with MOLT-4 leukemia, 43.6%.

Turning to `N=c1sc(Cc2cc(Cl)ccc2Cl)cn1CC(=O)c1ccccc1`, the growth in the assay on SK-MEL-2 melanoma was 61.6%; with EKVX NSCLC it was 54.4%; with SN12C renal, 63%; with UO-31 renal, 43.9%; in the assay with TK-10 renal, 61.3%; with ACHN renal it was 37.3%. For the same compound, the growth was 21.1% in the assay with CAKI-1 renal, 49% in the assay with A498 renal, 60% with CCRF-CEM leukemia and 49.8% in the assay with MOLT-4 leukemia.

With `O=C(Cn1nnc2ccccc21)Nc1ccc(-c2nc3ccccc3s2)cc1`, the growth in the assay on SK-MEL-2 melanoma was 101%; in the assay with EKVX NSCLC it was 78.2%; in the assay with SN12C renal, 101%; with UO-31 renal it was 86.5%; with TK-10 renal it was 94.8%; in the assay on ACHN renal, 110%. The growth in the assay with CAKI-1 renal is 85.5%; with A498 renal, 85.1%; with CCRF-CEM leukemia it was 69.7%; in the assay on MOLT-4 leukemia it was 61.6%.

Regarding `CO[C@H](C(=O)[C@@H](O)[C@@H](C)O)[C@@H]1Cc2cc3cc(O[C@H]4C[C@@H](O[C@H]5C[C@@H](O)[C@H](O)C(C)O5)[C@H](O)C(C)O4)c(C)c(O)c3c(O)c2C(=O)[C@H]1O[C@H]1C[C@@H](O[C@H]2C[C@@H](O[C@H]3C[C@@H](OC)[C@H](O)C(C)O3)[C@@H](O)C(C)O2)C(O)(O)C(C)O1` (stereo not given in full), the growth in the assay with SK-MEL-2 melanoma was -79.2% (active); with EKVX NSCLC it was 18%; in the assay with SN12C renal it was 8.08% (active); in the assay on UO-31 renal, 3.17% (active); with TK-10 renal, 12.1%; in the assay with ACHN renal it was 0.683% (active). Also, the growth with CAKI-1 renal was 6.9% (active); in the assay with A498 renal it was -35.7% (active); in the assay with CCRF-CEM leukemia, 34.2%; with MOLT-4 leukemia, 18%.

Turning to `COC(c1ccc2ccccc2c1)C(C)C(F)F` (stereo not given), the growth with SK-MEL-2 melanoma was 97.8%; in the assay with EKVX NSCLC it was 100%; in the assay on SN12C renal, 98.2%; in the assay with UO-31 renal, 90.6%; in the assay with TK-10 renal, 86.4%; with ACHN renal it was 100%. Further, the growth is 95.9% in the assay on CAKI-1 renal, 99.7% in the assay with A498 renal, 62.2% in the assay on CCRF-CEM leukemia and 99.3% in the assay on MOLT-4 leukemia.

For `COc1ccc(/C(C)=C(\c2ccc(OCCN3CCCCCC3)cc2)c2ccc(OC(=O)c3ccccc3)cc2)cc1`, the growth with SK-MEL-2 melanoma was 54.6%; with EKVX NSCLC it was 74.4%; with SN12C renal it was 56.2%; with UO-31 renal, 26.2%; with TK-10 renal it was 74.5%; in the assay with ACHN renal, 72.3%. Also, the growth was 52.9% in the assay on CAKI-1 renal, 82.1% in the assay on A498 renal, 26.8% in the assay with CCRF-CEM leukemia and 17.4% in the assay on MOLT-4 leukemia.

Take `N#CC(C#N)N=Nc1ccc(Cl)cc1Cl`: the growth in the assay with SK-MEL-2 melanoma is 99.9%; in the assay on EKVX NSCLC, 99.3%; in the assay on SN12C renal, 82.9%; with UO-31 renal, 57.8%; in the assay with TK-10 renal, 90.8%; in the assay on ACHN renal, 58.4%. Moreover, the growth in the assay with CAKI-1 renal is 70.8%; in the assay with A498 renal, 84.7%; in the assay with CCRF-CEM leukemia, 48.3%; with MOLT-4 leukemia it was 75.5%.

With `COc1ccc2c(c1)c(-c1nonc1-c1cn(C)c3ccc(OC)cc13)cn2C`, the growth in the assay on SK-MEL-2 melanoma was 41.8%; in the assay with EKVX NSCLC it was 47.4%; in the assay on SN12C renal, 43.8%; with UO-31 renal, 49%; with TK-10 renal, 71.2%; in the assay with ACHN renal, 51.7%. Besides, the growth in the assay with CAKI-1 renal is 31.9%; in the assay on A498 renal, 18.4%; with CCRF-CEM leukemia it was 26.6%; in the assay with MOLT-4 leukemia it was 25.4%.
